Activity calls are given as the source filed them. Rule for the calls, unless noted: active = hit-call score of the fitted dose curve at least 0.9, where 1 is the maximum; inactive = score below 0.9.
Legend:
[1] = read-out: Protein phosphatase 2A (PPP2R4), PTPA (gene 5524); assay: LTEA_HepaRG_PPP2R4: Life Technologies and Expression Analysis (LTEA) Assay for Protein phosphatase 2A (PPP2R4) using HepaRG (AID 2283522); details: mRNA level, 48 h; actives raise or lower the signal
Outline: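 Using HepaRG cultures maintained in 0.5% DMSO, chemicals are tested 48 h at up to 100 uM in duplicate. Induction or suppression of PPP2R4 mRNA, measured by qRT-PCR, is fitted bidirectionally against the vehicle baseline.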

[2] = read-out: Phosphatase and tensin (PTEN), PTEN (gene 5728); assay: LTEA_HepaRG_PTEN: Life Technologies and Expression Analysis (LTEA) Assay for Phosphatase and tensin (PTEN) using HepaRG (AID 2283523); details: mRNA level, 48 h; actives raise or lower the signal
Outline: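 HepaRG, 48 h exposure, 8-pt half-log series from 100 uM top, 0.5% DMSO vehicle, duplicates. Readout: Fluidigm qRT-PCR of PTEN transcript; housekeeping normalization (ACTB, GAPDH, POLR2A). Gain or loss fitted relative to DMSO baseline.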

[3] = read-out: solute carrier (SLC22A1), SLC22A1 (gene 6580); assay: LTEA_HepaRG_SLC22A1: Life Technologies and Expression Analysis (LTEA) Assay for solute carrier (SLC22A1) using HepaRG (AID 2283524); details: mRNA level, 48 h; actives raise or lower the signal;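 for AC50: differentiated human HepaRG liver cells in serum-free induction medium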
Outline: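 qRT-PCR readout (TaqMan, Fluidigm arrays) of SLC22A1 transcript, normalized to three housekeeping genes; bidirectional curve fit relative to 0.5% DMSO vehicle. Differentiated human HepaRG cells, 48 h chemical exposure, top concentration 100 uM, half-log steps, eight points.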

[4] = read-out: Pyruvate Dehydrogenase Kinase 4 (PDK4), PDK4 (gene 5166); assay: LTEA_HepaRG_PDK4: Life Technologies and Expression Analysis (LTEA) Assay for Pyruvate Dehydrogenase Kinase 4 (PDK4) using HepaRG (AID 2283525); details: mRNA level, 48 h; actives raise or lower the signal
Outline: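 HepaRG (human liver line), 48 h chemical exposure, 8-pt half-log CRC top 100 uM, 0.5% DMSO vehicle, duplicates. Readout: TaqMan qRT-PCR of PDK4 mRNA, housekeeping-normalized; gain/loss fit relative to DMSO baseline.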

[5] = read-out: NAD(P)H dehydrogenase [quinone] 1 (NQO1), NQO1 (gene 1728); assay: LTEA_HepaRG_NQO1: Life Technologies and Expression Analysis (LTEA) Assay for NAD(P)H dehydrogenase [quinone] 1 (NQO1) using HepaRG (AID 2283526); details: mRNA level, 48 h; actives raise or lower the signal
Outline: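 In this assay, gene expression is read by qRT-PCR after 48 h exposure of HepaRG cells to eight concentrations (max 100 uM, half-log) in 0.5% DMSO. Each chemical runs in duplicate, and activity is scored relative to vehicle.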

[6] = read-out: Nuclear factor erythroid 2-related factor 2 (Homo sapiens) (UniProt Q16236); assay: LTEA_HepaRG_NFE2L2: Life Technologies and Expression Analysis (LTEA) Assay for Nuclear factor erythroid 2-related factor 2 (NFE2L2) Transcription Factor using HepaRG (AID 2283527); details: mRNA level, 48 h; actives raise or lower the signal;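 note: TaqMan qRT-PCR transcript level normalised to ACTB GAPDH and POLR2A housekeeping genes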
Outline: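 HepaRG, 48 h dosing, 8-pt half-log series from 100 uM in 0.5% DMSO, duplicates. Read-out: NFE2L2 mRNA by qRT-PCR (ACTB/GAPDH/POLR2A normalization). Bidirectional curve fit vs DMSO baseline.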

[7] = read-out: succinate dehydrogenase complex iron sulfur subunit B (SDHB), SDHB (gene 6390); assay: LTEA_HepaRG_SDHB: Life Technologies and Expression Analysis (LTEA) Assay for succinate dehydrogenase complex iron sulfur subunit B (SDHB) using HepaRG (AID 2283528); details: mRNA level, 48 h; actives raise or lower the signal
Outline: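 Readout is SDHB transcript level by qRT-PCR, normalised to three housekeeping genes and fitted bidirectionally against 0.5% DMSO vehicle. Human HepaRG cells were treated for 48 h at up to 100 uM.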

[8] = read-out: Signal transducer and activator of transcription 3 (Homo sapiens) (UniProt P40763); assay: LTEA_HepaRG_STAT3: Life Technologies and Expression Analysis (LTEA) Assay for Signal transducer and activator of transcription (STAT3) using HepaRG (AID 2283529); details: mRNA level, 48 h; actives raise or lower the signal
Outline: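 HepaRG, 48 h exposure, 8-pt half-log series (top 100 uM), 0.5% DMSO vehicle, duplicates. Readout: STAT3 transcript by Fluidigm qRT-PCR, housekeeping-normalized; bidirectional fit vs DMSO baseline.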

[9] = read-out: solute carrier (SLCO1B1), SLCO1B1 (gene 10599); assay: LTEA_HepaRG_SLCO1B1: Life Technologies and Expression Analysis (LTEA) Assay for solute carrier (SLCO1B1) using HepaRG (AID 2283530); details: mRNA level, 48 h; actives raise or lower the signal
Outline: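 Human HepaRG cultures treated for 48 h with an eight-concentration half-log series topping at 100 uM; SLCO1B1 measured by qRT-PCR and fitted bidirectionally relative to DMSO.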

[10] = read-out: sulfotransferase 2A1 (SULT2A1), SULT2A1 (gene 6822); assay: LTEA_HepaRG_SULT2A1: Life Technologies and Expression Analysis (LTEA) Assay for sulfotransferase 2A1 (SULT2A1) using HepaRG (AID 2283531); details: mRNA level, 48 h; actives raise or lower the signal
Outline: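 Gene-expression endpoint in a human liver cell line: SULT2A1 mRNA change after 48 h chemical treatment, curves fitted in both directions relative to 0.5% DMSO vehicle. Concentrations spanned eight half-log steps from 100 uM.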

[11] = read-out: Transforming Growth Factor (TGFA), TGFA (gene 7039); assay: LTEA_HepaRG_TGFA: Life Technologies and Expression Analysis (LTEA) Assay for Transforming Growth Factor (TGFA) using HepaRG (AID 2283532); details: mRNA level, 48 h; actives raise or lower the signal
Outline: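 qRT-PCR read-out of TGFA transcript, normalized to three housekeeping genes, fitted bidirectionally against 0.5% DMSO baseline. Human HepaRG cultures received chemicals for 48 h at eight half-log concentrations, top 100 uM.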

[12] = read-out: Transforming Growth Factor (TGFB1), TGFB1 (gene 7040); assay: LTEA_HepaRG_TGFB1: Life Technologies and Expression Analysis (LTEA) Assay for Transforming Growth Factor (TGFB1) Transporter using HepaRG (AID 2283533); details: mRNA level, 48 h; actives raise or lower the signal
Outline: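 Eight-point concentration-response (max 100 uM, half-log) in HepaRG under serum-free induction conditions, 48 h. TGFB1 mRNA by qRT-PCR, housekeeping-normalized.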

[13] = read-out: TIMP1, TIMP1 (gene 7076); assay: LTEA_HepaRG_TIMP1: Life Technologies and Expression Analysis (LTEA) Assay for TIMP1 using HepaRG (AID 2283534); details: mRNA level, 48 h; actives raise or lower the signal
Outline: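 TIMP1 induction or repression in HepaRG cells after 48 h chemical exposure (eight concentrations, highest 100 uM), assessed by normalized qRT-PCR with bidirectional fitting to DMSO controls.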

[14] = read-out: Tumor necrosis factor receptor 1 (TNFRSF1A), TNFRSF1A (gene 7132); assay: LTEA_HepaRG_TNFRSF1A: Life Technologies and Expression Analysis (LTEA) Assay for Tumor necrosis factor receptor 1 (TNFRSF1A) using HepaRG (AID 2283535); details: mRNA level, 48 h; actives raise or lower the signal
Outline: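 Assay uses 48 h chemical treatment of differentiated HepaRG monolayers, tested in duplicate at eight concentrations from 100 uM downward in 0.5% DMSO. mRNA is normalized to ACTB, GAPDH and POLR2A, with induction or suppression fitted relative to vehicle.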

[15] = read-out: Thyroid Hormone Responsive (THRSP), THRSP (gene 7069); assay: LTEA_HepaRG_THRSP: Life Technologies and Expression Analysis (LTEA) Assay for Thyroid Hormone Responsive (THRSP) using HepaRG (AID 2283536); details: mRNA level, 48 h; actives raise or lower the signal
Outline: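 qRT-PCR read-out (Fluidigm TaqMan), housekeeping-normalized (ACTB/GAPDH/POLR2A). HepaRG, 48 h chemical exposure, 8-pt half-log series from 100 uM in 0.5% DMSO, duplicates. Bidirectional curve fit vs 0.5% DMSO baseline.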

[16] = read-out: Cellular tumor antigen p53 (Homo sapiens) (UniProt P04637); assay: LTEA_HepaRG_TP53: Life Technologies and Expression Analysis (LTEA) Assay for Tumor Protein P53 (TP53) using HepaRG (AID 2283537); details: mRNA level, 48 h; actives raise or lower the signal
Outline: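 Read-out is TP53 transcript level by microfluidic qRT-PCR, normalised to three housekeeping genes and fitted bidirectionally against DMSO. Human HepaRG cells received compounds for 48 h, highest concentration 100 uM.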

[17] = read-out: UDP glucuronosyltransferase (UGT1A1), UGT1A1 (gene 54658); assay: LTEA_HepaRG_UGT1A1: Life Technologies and Expression Analysis (LTEA) Assay for UDP glucuronosyltransferase (UGT1A1) using HepaRG (AID 2283538); details: mRNA level, 48 h; actives raise or lower the signal
Outline: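 mRNA induction or loss of UGT1A1, by TaqMan qRT-PCR, in duplicate HepaRG wells after 48 h exposure to half-log dilutions topping at 100 uM; DMSO (0.5%) served as baseline.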

[18] = read-out: X-box binding protein 1 (XBP1), XBP1 (gene 7494); assay: LTEA_HepaRG_XBP1: Life Technologies and Expression Analysis (LTEA) Assay for X-box binding protein 1 (XBP1) using HepaRG (AID 2283540); details: mRNA level, 48 h; actives raise or lower the signal
Outline: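 Eight concentrations (half-log, highest 100 uM, 0.5% DMSO) tested in duplicate on HepaRG cells over 48 h in serum-free induction medium; qRT-PCR of XBP1 normalised to ACTB, GAPDH, POLR2A.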

[19] = LTEA_HepaRG_LDH_cytotoxicity: Cytotoxicity Assessment in the Life Technologies and Expression Analysis (LTEA) Assay (AID 2283563; active = hit-call score of the fitted dose curve at least 0.9, where 1 is the maximum;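 for AC50: LDH activity released into spent culture medium as a marker of cell death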)
Outline: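 Spent-medium LDH after 48 h chemical exposure of HepaRG cells in serum-free induction medium; eight concentrations, half-log dilutions from 100 uM, duplicate wells, fitted upward relative to 0.5% DMSO.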

[20] = read-out: UDP glucuronosyltransferase (UGT1A6), UGT1A6 (gene 54578); assay: LTEA_HepaRG_UGT1A6: Life Technologies and Expression Analysis (LTEA) Assay for UDP glucuronosyltransferase (UGT1A6) using HepaRG (AID 2283539); details: mRNA level, 48 h; actives raise or lower the signal
Outline: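 Measures mRNA change in HepaRG hepatic cells exposed 48 h to chemicals (eight-point, maximum 100 uM, 0.5% DMSO vehicle) in serum-free induction medium. Expression normalized to endogenous controls; DMSO served as negative control and baseline.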

Measured: AC50

Chain of Cellular tumor antigen p53 (Homo sapiens) (P04637 whole entry, looked up): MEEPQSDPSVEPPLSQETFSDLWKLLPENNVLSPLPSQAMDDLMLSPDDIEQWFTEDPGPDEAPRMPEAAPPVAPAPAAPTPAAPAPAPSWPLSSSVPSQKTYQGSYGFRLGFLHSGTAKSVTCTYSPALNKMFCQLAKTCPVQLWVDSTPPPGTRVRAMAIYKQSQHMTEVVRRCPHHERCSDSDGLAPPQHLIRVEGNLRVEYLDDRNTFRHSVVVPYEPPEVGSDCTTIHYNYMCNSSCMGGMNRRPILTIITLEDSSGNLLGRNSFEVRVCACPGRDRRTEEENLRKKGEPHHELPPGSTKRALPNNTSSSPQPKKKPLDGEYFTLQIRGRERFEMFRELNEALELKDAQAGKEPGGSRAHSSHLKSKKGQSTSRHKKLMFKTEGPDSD
Chain of Nuclear factor erythroid 2-related factor 2 (Homo sapiens) (Q16236 whole entry, looked up): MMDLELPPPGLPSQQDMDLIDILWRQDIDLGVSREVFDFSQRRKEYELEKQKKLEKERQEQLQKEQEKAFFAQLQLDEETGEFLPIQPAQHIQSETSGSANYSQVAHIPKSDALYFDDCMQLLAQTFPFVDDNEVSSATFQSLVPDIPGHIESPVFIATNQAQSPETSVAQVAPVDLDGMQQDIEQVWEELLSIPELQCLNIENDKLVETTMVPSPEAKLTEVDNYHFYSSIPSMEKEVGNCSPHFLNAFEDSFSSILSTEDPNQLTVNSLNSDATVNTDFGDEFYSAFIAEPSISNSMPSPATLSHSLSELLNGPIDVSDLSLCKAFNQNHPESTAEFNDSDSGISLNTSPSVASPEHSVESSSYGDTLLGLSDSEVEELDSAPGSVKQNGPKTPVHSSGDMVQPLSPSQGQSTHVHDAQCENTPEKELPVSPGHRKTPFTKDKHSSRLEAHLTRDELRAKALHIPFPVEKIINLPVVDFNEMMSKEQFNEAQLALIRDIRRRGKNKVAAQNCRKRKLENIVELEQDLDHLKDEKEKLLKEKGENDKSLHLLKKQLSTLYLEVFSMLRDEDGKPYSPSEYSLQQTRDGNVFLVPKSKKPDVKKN
Chain of Signal transducer and activator of transcription 3 (Homo sapiens) (P40763 whole entry, looked up): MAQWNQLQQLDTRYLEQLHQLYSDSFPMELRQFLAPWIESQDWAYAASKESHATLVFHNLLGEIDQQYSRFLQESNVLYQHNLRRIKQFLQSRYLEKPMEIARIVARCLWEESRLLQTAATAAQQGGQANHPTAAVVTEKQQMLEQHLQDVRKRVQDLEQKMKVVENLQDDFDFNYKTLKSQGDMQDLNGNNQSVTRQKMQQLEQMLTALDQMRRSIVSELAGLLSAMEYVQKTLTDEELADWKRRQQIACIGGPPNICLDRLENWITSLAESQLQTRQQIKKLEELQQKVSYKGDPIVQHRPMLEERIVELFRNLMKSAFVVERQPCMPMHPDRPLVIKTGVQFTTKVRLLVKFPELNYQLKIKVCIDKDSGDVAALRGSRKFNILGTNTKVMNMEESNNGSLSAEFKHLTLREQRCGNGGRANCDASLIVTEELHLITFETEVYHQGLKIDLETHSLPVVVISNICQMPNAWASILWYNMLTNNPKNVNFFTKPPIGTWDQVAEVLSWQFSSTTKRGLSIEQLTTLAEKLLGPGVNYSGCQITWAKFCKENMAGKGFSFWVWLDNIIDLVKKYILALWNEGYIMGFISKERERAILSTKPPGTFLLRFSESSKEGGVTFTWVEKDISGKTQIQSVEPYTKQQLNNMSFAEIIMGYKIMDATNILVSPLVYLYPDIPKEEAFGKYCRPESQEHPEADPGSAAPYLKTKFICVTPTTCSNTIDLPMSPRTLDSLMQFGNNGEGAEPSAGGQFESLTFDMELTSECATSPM

CNC(=O)Oc1cccc2c1OC(C)(C)C2
active: [4] 4.56 µM | [17] 3.38 µM
not listed: [20]
inactive: all other assays above

CCOC(=O)[C@]1(c2ccccc2)Oc2ccccc2[C@@H]1N
inactive: [1] | [2] | [5] | [6] | [7] | [8] | [12] | [18]
active: [3] 84.2 µM | [4] 71.2 µM | [9] 90.6 µM | [10] 93.2 µM | [11] 70.9 µM | [14] 90.8 µM | [15] 3.18 µM | [17] 83.1 µM | [20] 80 µM | [19] 77.6 µM

CCNS(=O)(=O)C(F)(F)C(F)(F)C(F)(F)C(F)(F)C(F)(F)C(F)(F)C(F)(F)C(F)(F)F
active: [3] 40.5 µM | [4] 30.4 µM | [9] 48.2 µM | [15] 48.2 µM | [18] 48.2 µM
not listed: [16] | [20]
inactive: all other assays above

c1ccc2c(c1)oc1ccccc12
not listed: [14]
inactive: all other assays above

Cc1ccc(N=C=O)cc1N=C=O
active: [3] 30.6 µM | [4] 19.6 µM | [5] 38.9 µM | [10] 31.4 µM | [15] 19.3 µM | [19] 33.1 µM
not listed: [20]
inactive: all other assays above

Cc1cccc(N)c1N
active: [3] 47.4 µM | [8] 9.92 µM | [9] 50 µM | [15] 32.3 µM | [17] 17.2 µM | [18] 50 µM
not listed: [14]
inactive: all other assays above

C[C@]12C=CC3=C4CCC(=O)C=C4CC[C@H]3[C@@H]1CC[C@@H]2O
active: [3] 41 µM | [9] 9.92 µM | [10] 81.8 µM | [15] 15.7 µM | [17] 1.01 µM | [18] 72.4 µM
not listed: [16]
inactive: all other assays above

— PubChem BioAssay (EPA / NIEHS)
